Test results reported in the supplement of paper PMC12636033.
± gives the standard deviation of the averaged measurements. The full ranking holds about 33,000 sequences; the median of “E-score (rank enrichment, -0.5 to 0.5)” is about -0.0068, and the highest 2% start at about 0.24. Shown is part of a subset that was picked to be rich in the highest values.

The sequences below were run on muMax20 (Max(13-93) K31hArg/K57hArg, M65Nle) (assay: PBM 8-mer E-score (E-score (rank enrichment, -0.5 to 0.5)); higher = stronger preferential binding).
Method: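 Protein binding microarray (universal PBM chip covering all 10-mers in fixed probe flanks) with chemically synthesized human Max(13-93) bHLH-LZ analogs (not full-length Max) bearing noncanonical residues (hArg, Tha, Aib, Nle at 65) and aromatic Cys staples. Read-out per 8-mer (and its reverse complement): E-score (rank-based enrichment, -0.5 to 0.5) and Z-score of median probe intensity.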

| Sequence | PBM 8-mer E-score |
| --- | --- |
| GAAAAGGC | 0.3 ± 0.074 |
| ACCTATAA | 0.0216 ± 0.083 |
| AGTTTATA | 0.266 ± 0.0043 |
| AGACTGGG | -0.147 ± 0.064 |
| GTAATAAC | 0.156 ± 0.072 |
| ACCCCTCC | 0.155 ± 0.011 |
| CAAGAAAA | 0.0576 ± 0.13 |
| ACGCCTCG | -0.092 ± 0.092 |
| CGACGTGA | 0.124 ± 0.012 |
| ATTAATCA | 0.2533 ± 0.00043 |
| AATATTAA | 0.304 ± 0.025 |
| AAGTTCTC | -0.179 ± 0.0056 |
| ATAATATC | 0.257 ± 0.035 |
| CGCGCCAG | -0.222 ± 0.12 |
| AACAAATG | 0.155 ± 0.052 |
| ATAACACG | 0.251 ± 0.014 |
| CATGTCTC | 0.256 ± 0.015 |
| CCTTTCAC | 0.116 ± 0.056 |
| CGGCCACC | -0.305 ± 0.094 |
| CGCATTAA | -0.00237 ± 0.005 |
| ATATAAAA | 0.317 ± 0.064 |
| CTATACGC | -0.00851 ± 0.07 |
| ACATATTA | 0.241 ± 0.011 |
| CCATTAAC | 0.239 ± 0.015 |
| GGCATGCA | 0.106 ± 0.091 |

| Sequence | PBM 8-mer E-score |
| --- | --- |
| AAGCGGCG | -0.253 ± 0.0057 |
| CTTTTCAC | 0.311 ± 0.078 |
| GGAGCCCA | -0.156 ± 0.11 |
| AGACTAAT | -0.0591 ± 0.045 |
| AGCTGTAC | -0.0262 ± 0.13 |
| CTCCAAGC | -0.018 ± 0.00052 |
| ATAAATAA | 0.231 ± 0.0076 |
| CATGTGGG | 0.309 ± 0.033 |
| AACGCATA | 0.0704 ± 0.12 |
| ATTCTATG | 0.109 ± 0.0098 |
| AGCCGGTC | -0.295 ± 0.086 |
| GCGACACA | -0.067 ± 0.12 |
| ATGTTATA | 0.193 ± 0.12 |
| ATACCAAC | 0.271 ± 0.01 |
| ACGATTAA | 0.0506 ± 0.14 |
| ACCAATCT | -0.0171 ± 0.067 |
| CCAAATCA | -0.0102 ± 0.046 |
| TAACGGGA | -0.0715 ± 0.059 |
| CCTGTCCA | -0.131 ± 0.17 |
| ATCCTTGG | -0.0154 ± 0.11 |
| GGCCACTA | 0.0658 ± 0.077 |
| AATTTGCA | 0.149 ± 0.052 |
| AAAAGACC | 0.0838 ± 0.031 |
| ATAAGGAT | 0.246 ± 0.039 |
| GGGGGACC | -0.296 ± 0.013 |

| Sequence | PBM 8-mer E-score |
| --- | --- |
| CACGGTTA | 0.00552 ± 0.11 |
| AGACGTGC | -0.0738 ± 0.042 |
| AATAATGC | 0.1872 ± 0.0018 |
| GCGGTTGA | -0.134 ± 0.11 |
| AAGATACA | 0.316 ± 0.024 |
| ACATGCAA | 0.16 ± 0.046 |
| CAACAATC | 0.0661 ± 0.052 |
| TAAAACTA | 0.239 ± 0.11 |
| AGACAATC | 0.0672 ± 0.021 |
| GAACCTAC | -0.16 ± 0.037 |
| GACAAATC | 0.0884 ± 0.12 |
| CAATCACG | 0.288 ± 0.039 |
| ATCTACTC | -0.0945 ± 0.036 |
| GGCTGACA | -0.104 ± 0.086 |
| CTTATTAC | 0.101 ± 0.014 |
| CGGTCGGC | -0.2874 ± 0.0021 |
| CTACCGAA | -0.1 ± 0.022 |
| ACGCGTGC | 0.253 ± 0.042 |
| ATACCATA | 0.298 ± 0.029 |
| CCCACAAA | 0.183 ± 0.015 |
| CACGTGGA | 0.459 ± 0.037 |
| AAATACTA | 0.193 ± 0.081 |
| TGTATAAA | 0.207 ± 0.0065 |
| GGTTATAA | 0.145 ± 0.068 |
| GATTAAGA | 0.119 ± 0.07 |

| Sequence | PBM 8-mer E-score |
| --- | --- |
| ACCTTGTA | 0.238 ± 0.077 |
| ACGTGAGT | 0.2594 ± 0.0012 |
| CGTTATAA | 0.133 ± 0.02 |
| ATAAAGCA | 0.243 ± 0.037 |
| ACAGAGTC | -0.0304 ± 0.021 |
| CACACGTC | 0.0717 ± 0.034 |
| AAACTTGC | 0.203 ± 0.058 |
| ACACTCGG | -0.0657 ± 0.025 |
| AAGTGTCT | 0.0152 ± 0.031 |
| ATAATAAC | 0.315 ± 0.034 |
| CGGGCGAG | -0.112 ± 0.12 |
| CCTAAATA | 0.123 ± 0.022 |
| GTATGTGA | 0.0146 ± 0.021 |
| CCTGCTGC | -0.107 ± 0.061 |
| ATTTTCAC | -0.00186 ± 0.074 |
| AAAACCTA | 0.269 ± 0.0045 |
| CTTGTTTA | 0.0457 ± 0.0082 |
| ATACACAC | 0.208 ± 0.053 |
| CACAATAC | 0.126 ± 0.028 |
| ACTACAAG | 0.135 ± 0.062 |
| AGCCTATC | 0.0159 ± 0.029 |
| ACACATGG | 0.271 ± 0.06 |
| AGACAACA | 0.0868 ± 0.027 |
| ATATTTAC | 0.196 ± 0.025 |
| CTGAAAGA | 0.0447 ± 0.09 |

| Sequence | PBM 8-mer E-score |
| --- | --- |
| ACGTATCG | -0.00982 ± 0.017 |
| TACGGCAA | 0.0936 ± 0.016 |
| CAAAGACA | 0.129 ± 0.0062 |
| AAATGTAT | 0.241 ± 0.013 |
| CAGATCTC | -0.176 ± 0.038 |
| ATTGATCG | 0.103 ± 0.027 |
| CAGTGGGA | -0.0398 ± 0.11 |
| AGTTAGCA | 0.0279 ± 0.055 |
| ACCCCCAA | -0.14 ± 0.0093 |
| AGTATACC | 0.077 ± 0.053 |
| TTACAAAA | 0.126 ± 0.043 |
| GACCCAAC | -0.034 ± 0.061 |
| AGATGTTG | -0.125 ± 0.12 |
| ATACAACC | -0.0691 ± 0.073 |
| ATAATGTC | 0.0566 ± 0.18 |
| AAATCGCG | -0.0409 ± 0.032 |
| AGACGGAT | 0.0634 ± 0.17 |
| ATCACGTC | 0.182 ± 0.045 |
| CTATTACC | 0.0779 ± 0.076 |
| GTACTCCA | -0.0757 ± 0.025 |
| GTGTACAA | 0.1868 ± 0.0017 |
| ACACGTGG | 0.446 ± 0.062 |
| GCATGTGA | 0.236 ± 0.11 |
| CTATAGTA | 0.109 ± 0.0064 |
| ATTGTGGA | 0.0503 ± 0.16 |

| Sequence | PBM 8-mer E-score |
| --- | --- |
| ATGGGATC | 0.0291 ± 0.075 |
| AAAAGCTA | 0.123 ± 0.0035 |
| GTTCCCGA | -0.272 ± 0.029 |
| ACAGCAGG | -0.0464 ± 0.034 |
| TATGAGGA | -0.0378 ± 0.11 |
| AATGATGT | 0.0444 ± 0.087 |
| ACATGTAG | 0.255 ± 0.05 |
| CCAGCTAC | -0.139 ± 0.0043 |
| AATACACT | 0.188 ± 0.042 |
| CAAGATAC | 0.153 ± 0.0086 |
| ACAATATA | 0.211 ± 0.037 |
| CATCTCAC | -0.0239 ± 0.23 |
| AGACAATA | 0.2983 ± 0.00038 |
| AAGATTTG | 0.0326 ± 0.071 |
| ACTATGCT | 0.231 ± 0.07 |
| CAAACGTC | 0.0182 ± 0.068 |
| CTTAGTTA | 0.0136 ± 0.12 |
| CTATGTGC | 0.175 ± 0.034 |
| ACTTTAGC | -0.00298 ± 0.1 |
| CGTTACAC | -0.0405 ± 0.053 |
| ACTGCATG | -0.0337 ± 0.13 |
| CCACGTGA | 0.43 ± 0.082 |
| TCACATGA | 0.173 ± 0.029 |
| CAGTCATA | 0.0326 ± 0.1 |
| CATATAGG | 0.147 ± 0.0067 |

| Sequence | PBM 8-mer E-score |
| --- | --- |
| ATTTAATA | 0.245 ± 0.097 |
| AAAGATAC | 0.145 ± 0.05 |
| GTTAATCA | 0.204 ± 0.072 |
| CTAGTTAC | -0.0138 ± 0.072 |
| ATCAATGA | 0.164 ± 0.044 |
| TATACACA | 0.234 ± 0.038 |
| CCGGATAA | -0.0458 ± 0.13 |
| AAGTGTAA | -0.0103 ± 0.021 |
| TGGGTTAA | 0.053 ± 0.046 |
| CACGATAA | 0.17 ± 0.024 |
| AATTAAGC | 0.191 ± 0.046 |
| CTGATTAA | 0.0981 ± 0.079 |
| CATTAGAA | 0.0939 ± 0.015 |
| ACGTGTAA | 0.327 ± 0.048 |
| GCATTGCA | 0.14 ± 0.028 |
| CTACCGCC | -0.156 ± 0.014 |
| GCTTTTCA | 0.0793 ± 0.013 |
| ACCTATCA | 0.0576 ± 0.061 |
| ATCAAAAT | 0.0188 ± 0.1 |
| AGACCCCA | 0.177 ± 0.046 |
| ATGCGGGG | -0.0713 ± 0.071 |
| CATATAAA | 0.329 ± 0.056 |
| AGTTATAC | 0.143 ± 0.075 |
| AAGAGCTA | 0.12 ± 0.045 |
